Results: PubChem BioAssay
Calls of active or inactive are those of the source.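 Rule for the calls, unless noted: active = z-score of at least 1.8 in each of two replicates, scored against plate mean and spread of sample wells; inactive = the rest.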

What was measured:
[1] = viability rescue of complex I mutant cybrids, primary screen, cell-based, galactose medium, ATP luminescence (AID 1645843); details: complex I mutant cybrid cells, 72 h, stronger effect = higher value;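 note: positive z means more ATP and so rescue of galactose-driven cybrid death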
[2] = LFS_MB_P medulloblastoma growth inhibition, cell-based, chromothripsis tumors, cisplatin or BGB combos (AID 1671449; in the data active = inhibition above about 80%;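 note: cells exposed for 96 hours; 0% = vehicle DMSO and 100% = killing by high DMSO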); details: LFS_MB_P medulloblastoma cells
[3] = HDN33 neuroblastoma growth inhibition, cell-based, chromothripsis tumors, cisplatin or BGB combos (AID 1671450; in the data active = inhibition above about 80%;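 note: cells exposed to compound for four days; 0% = vehicle DMSO and 100% = cell killing by high DMSO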); details: HDN33 neuroblastoma cells, stronger effect = higher value
[4] = ICB984 medulloblastoma cell growth inhibition, synergistic combos for chromothripsis tumors, cisplatin or BGB combos (AID 1671451; call rule not given here;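 note: cells exposed for 96 hours before readout; 0% = vehicle DMSO and 100% = killing by high DMSO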); details: ICB984 medulloblastoma cells, drug combinations, stronger effect = higher value
[5] = LFS_MB_1R medulloblastoma cell growth inhibition, synergistic combos for chromothripsis tumors, cisplatin or BGB combos (AID 1671452; in the data active = inhibition above about 80%;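 note: cells exposed for 96 hours before readout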); details: LFS_MB_1R medulloblastoma cells, stronger effect = higher value
[6] = HTB85 osteosarcoma cell growth inhibition, synergistic combos for chromothripsis tumors, BGB or cisplatin IC20 combos (AID 1671453; in the data active = inhibition above about 80%;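 note: cells exposed for 96 hours before readout; 0% = vehicle DMSO and 100% = high DMSO killing control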); details: HTB85 osteosarcoma cells, drug combinations, stronger effect = higher value
[7] = CRL2098 osteosarcoma cell growth inhibition, synergistic combos for chromothripsis tumors, BGB or cisplatin IC20 combos (AID 1671454; in the data active = inhibition above about 80%;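 note: cells exposed for 96 h before readout; 0% = vehicle DMSO and 100% = killing by high DMSO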); details: CRL2098 osteosarcoma cells, drug combinations, stronger effect = higher value
[8] = HD-MB03 medulloblastoma cell growth inhibition, synergistic combos for chromothripsis tumors, BGB or cisplatin IC20 combos (AID 1671455; in the data active = inhibition above about 83%;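 note: 0% = vehicle DMSO and 100% = high DMSO as cytotoxic control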); details: HD-MB03 medulloblastoma cells, stronger effect = higher value
[9] = UWB1.289 ovarian carcinoma cell growth inhibition, synergistic combos for chromothripsis tumors, BGB or cisplatin combos (AID 1671456; in the data active = inhibition above about 80%;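 note: cells exposed to compound for four days; 0% = vehicle DMSO and 100% = killing by high DMSO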); details: UWB1.289 ovarian carcinoma cells, stronger effect = higher value
[10] = LFS_MB_2R medulloblastoma cell growth inhibition, synergistic combos for chromothripsis tumors, cisplatin combos (AID 1671457; in the data active = inhibition above about 80%;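 note: cells exposed to compound for four days before readout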); details: LFS_MB_2R medulloblastoma cells, stronger effect = higher value
[11] = MDA-MB-436 breast carcinoma cell growth inhibition, synergistic combos for chromothripsis tumors, BGB or cisplatin combos (AID 1671458; call rule not given here;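 note: cells exposed for 96 hours; 0% = vehicle DMSO and 100% = killing by high DMSO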); details: MDA-MB-436 breast carcinoma growth inhibition, drug combinations, stronger effect = higher value
[12] = UWB1.289_BRCA1 ovarian cancer growth, cell-based, BGB or cisplatin combinations (AID 1671459; in the data active = inhibition above about 80%); details: UWB1.289 BRCA1 ovarian carcinoma, drug combinations, stronger effect = higher value
[13] = human astrocyte viability loss, single and combined drugs, cytotoxicity control for chromothriptic childhood tumor combination screen, cell-based, BGB or cisplatin IC20 combos (AID 1671460; in the data active = inhibition above about 80%;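 note: cells exposed to compounds for 96 hours before viability readout; 0% = vehicle and 100% = killing control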); details: Human astrocytes, drug combinations, stronger effect = higher value
[14] = growth inhibition of BT084 medulloblastoma cells, cell-based, ICGC_MB145, cisplatin and BGB IC40 combos (AID 1671461; in the data active = inhibition above about 80%;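 note: cells exposed to drugs for 96 hours; 0% = vehicle DMSO and 100% = high DMSO full killing control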); details: drug combinations, stronger effect = higher value
[15] = growth inhibition of RCMB18 medulloblastoma cells, cell-based, cisplatin and BGB IC40 combos (AID 1671462; in the data active = inhibition above about 80%;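 note: cells exposed to compound for four days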); details: stronger effect = higher value
[16] = growth inhibition of CRL1545 osteosarcoma cells, cell-based, cisplatin and BGB IC20 combos (AID 1671464; in the data active = inhibition above about 80%;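 note: cells exposed to compound for 96 hours before readout; 0% = vehicle DMSO and 100% = high DMSO killing control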); details: stronger effect = higher value
[17] = measured here: combination with BGB IC40, at 0.05 µM
[18] = measured here: with BGB IC20 combination, at 0.5 µM
[19] = measured here: with cisplatin IC20 combination, at 0.5 µM
[20] = measured here: combination with cisplatin, at 0.5 µM
[21] = measured here: combination with cisplatin, at 5 µM

With `COC(=O)CCC(=O)N1CCc2[nH]nc(-c3ccc4c(c3)OCO4)c2C1` the z-score [1] was -0.12 (inactive).

In the case of `CC(C)Oc1cccc(C(=O)N2CCC(Cn3cc(C4CC4)nn3)CC2)c1`, the z-score [1] is reported as -0.515 (inactive).

For `Cc1cc(NC(=O)CCC2CC2)n(C(C)C)n1`, the z-score [1] was -0.44 (inactive).

In the case of `CCCn1nc(NC(=O)Cn2ccc(-c3ccccc3F)n2)c2ccccc21`, the z-score [1] is reported as -1.28 (inactive).

In the case of `CC(CCN1CCC(n2cc(CO)nn2)CC1)CC(C)(C)C` (centres undefined), the z-score [1] is reported as -0.48 (inactive).

For `Cc1nsc(NC(=O)N2CCCCC2c2cccc(F)c2)n1` (centres undefined), the z-score [1] was -0.55 (inactive).

With `Cc1ccccc1-c1noc(C2CC(C(C)C)=NO2)n1` (centres undefined) the z-score [1] was 1.73 (inactive).

For `c1ccc(Cc2noc(-c3cccc4nccnc34)n2)cc1`, the z-score [1] was 2.6 (active).

In the case of `CCC(=O)N(CC)c1cc(C)ccc1OC1(C(=O)O)CCSCC1`, the z-score [1] is reported as -0.47 (inactive).

In the case of `NC(=O)NCc1cn(C2CCN(C(=O)C3CCCCCC3)CC2)nn1`, the z-score [1] is reported as -0.575 (inactive).

In the case of `Cc1nnc2ccc3nnc(-c4cc(Cl)ccc4OC(C)C)n3n12`, the z-score [1] is reported as -0.5 (inactive).

With `COc1ccc(-c2noc(C3CC(C(C)C)=NO3)n2)c(OC)c1` (centres undefined) the z-score [1] was -0.525 (inactive).

In the case of `Cc1csc2c(=O)n(Cc3ccc(Cl)s3)cnc12`, the z-score [1] is reported as -0.505 (inactive).

In the case of `COc1ccccc1C(=O)N1CCN(C(=O)c2nc3ccccc3c(=O)[nH]2)CC1`, the z-score [1] is reported as 0.365 (inactive).

In the case of `COc1ccc(OC)c(-c2ccc3nc(C)ccc3c2)c1`, the z-score [1] is reported as -1.14 (inactive).

In the case of `Cc1cc(CN[C@@H](C)C(N)=O)c(C)s1`, the z-score [1] is reported as 0.04 (inactive).

In the case of `COc1nccnc1-c1ccc2c(c1)OCO2`, the z-score [1] is reported as 0.365 (inactive).

In the case of `NC1CCN(C2CCN(c3cccc(-c4ccccc4)c3)CC2)CC1`, the z-score [1] is reported as -1.03 (inactive).

In the case of `COc1ccc(F)cc1-c1ccc2ccccc2n1`, the z-score [1] is reported as -0.15 (inactive).

In the case of `CCCCn1nnnc1NC(=O)N1C2CCCCC1CCC2`, the z-score [1] is reported as 0.915 (inactive).

In the case of `CC(C)c1ncc(C(=O)N2CCC(n3cc(-c4ccccn4)nn3)CC2)cn1`, the z-score [1] is reported as 0.26 (inactive).

For `CC1(C)C2(c3nc(Cc4c(F)cccc4Cl)no3)CC[C@@]1(C)C(=O)O2`, the z-score [1] was -0.525 (inactive).

In the case of `CC(CCc1ccc(O)cc1)NC1CCCCCC1` (centres undefined), the z-score [1] is reported as -0.855 (inactive).

In the case of `Cc1ccsc1-c1cccc(C(=O)c2nccn2C)c1`, the z-score [1] is reported as 0.225 (inactive).

In the case of `Cc1nsc(NC(=O)N2CCCN(c3ccc(F)cc3)CC2)n1`, the z-score [1] is reported as -0.27 (inactive).

For `Cc1cc(C)c(-n2cccn2)c(-c2nc3c(cnn3C(C)C)[nH]2)c1`, the z-score [1] was -0.485 (inactive).

For `CC(C)Oc1ccc(Cl)cc1-c1nnc2ccc(Cl)cn12`, the z-score [1] was 0.31 (inactive).

In the case of `Cc1cc(CN2CCC(Cc3ccc(F)cc3)CC2)n(C)n1`, the z-score [1] is reported as 0.225 (inactive).

For `Cc1nn(C)c(C)c1-c1ccnc(NCc2ccc3nsnc3c2)n1`, the z-score [1] was -0.665 (inactive).

In the case of `CCn1ccnc1CN(C)Cc1ccc(-c2nc(C(F)(F)F)c(C)c(=O)[nH]2)cc1`, the z-score [1] is reported as 0.66 (inactive).

In the case of `Cc1cccc2c(=O)n(Cc3ccc(Cl)s3)cnc12`, the z-score [1] is reported as 0.23 (inactive).

For `O=C1N=c2ccccc2=C1c1c(O)[nH]c2ccccc12`, the inhibition ([2]; at 0.5 µM, stronger effect = higher value) was -10.5% (inactive), the inhibition ([2]; measured here: combination with BGB IC20, at 0.005 µM) was -1.18% and the inhibition ([2]; measured here: combination with BGB IC40, at 0.005 µM) was -11.2%. The inhibition [2, 17] was -2.67%, the inhibition ([2]; measured here: combination with cisplatin, at 0.5 µM, stronger effect = higher value) was -21% and the inhibition ([2]; measured here: combination with cisplatin, at 5 µM, stronger effect = higher value) was 114%. The inhibition ([3]; BGB combo, at 5 µM) was 61%, the inhibition ([3]; at 0.5 µM) was 5.47% (inactive) and the inhibition ([3]; cisplatin combo, at 5 µM) was 51.4%. For the same compound, the inhibition [3, 18] was 16.4%, the inhibition [3, 19] was -3.78% and the inhibition ([3]; single agent, at 5 µM) was 45.3%. For the same compound, the inhibition ([4]; BGB IC20 combo, at 0.005 µM) was 11.6%, the inhibition ([4]; BGB IC40 combo, at 0.005 µM) was 12.6% and the inhibition ([4]; BGB IC40 combo, at 0.05 µM) was 98.1%. For the same compound, the inhibition ([4]; at 0.5 µM) was -13.3% (inactive), the inhibition ([4]; cisplatin combo, at 0.05 µM) was 98% and the inhibition ([4]; cisplatin combo, at 0.5 µM) was -8.2%. For the same compound, the inhibition ([4]; cisplatin combo, at 5 µM) was -23.1%, the inhibition ([4]; measured here: 5 uM single agent, at 5 µM) was -12.3% and the inhibition ([5]; at 0.5 µM) was 38.6% (inactive). For the same compound, the inhibition [5, 17] was -8.14%, the inhibition [5, 20] was 68.7% and the inhibition [5, 21] was 104%. The inhibition ([6]; at 0.5 µM) was -27.2% (inactive), the inhibition ([6]; measured here: with BGB IC20, at 0.5 µM) was -36.8% and the inhibition ([6]; measured here: with BGB IC20, at 5 µM) was 49.4%. For the same compound, the inhibition ([6]; measured here: with cisplatin IC20, at 0.5 µM) was -31.8%, the inhibition ([6]; measured here: with cisplatin IC20, at 5 µM) was 19.9% and the inhibition ([6]; single agent, at 5 µM) was 73.7%. The inhibition ([7]; at 0.5 µM) was -38.8% (inactive), the inhibition ([7]; measured here: combination with BGB at IC20, at 0.5 µM) was -85.6% and the inhibition ([7]; measured here: combination with cisplatin at IC20, at 0.5 µM) was -13.6%. The inhibition ([8]; at 0.5 µM) was -7.99% (inactive), the inhibition ([8]; measured here: combo with BGB at IC20, at 0.5 µM) was -0.15% and the inhibition ([8]; measured here: combo with cisplatin at IC20, at 0.5 µM) was -18.7%. The inhibition ([9]; at 0.5 µM) was -2.76% (inactive), the inhibition ([9]; measured here: inhibition with BGB combination, at 0.05 µM) was -4.21% and the inhibition ([9]; measured here: inhibition with cisplatin combination, at 0.05 µM) was -14.6%. For the same compound, the inhibition ([10]; at 0.5 µM) was -4.68% (inactive), the inhibition [10, 20] was -7.54% and the inhibition [10, 21] was 96.6%. For the same compound, the inhibition ([11]; at 0.5 µM) was 0.62% (inactive), the inhibition ([11]; measured here: BGB combination, at 0.5 µM) was -2.01% and the inhibition ([11]; measured here: BGB combination, at 5 µM) was 38.1%. It also gave an inhibition ([11]; measured here: cisplatin combination, at 0.5 µM) of 2.13%, an inhibition ([11]; measured here: cisplatin combination, at 5 µM) of 46% and an inhibition ([12]; BGB combination, concentration series, at 5 µM) of 47.2%. The inhibition ([12]; at 0.5 µM) was -5.34% (inactive), the inhibition ([12]; cisplatin combination, concentration series, at 5 µM) was 63.2% and the inhibition ([13]; at 0.5 µM) was -0.99% (inactive). For the same compound, the inhibition ([13]; measured here: combo with BGB IC20, at 0.5 µM) was 17.5%, the inhibition ([13]; measured here: combo with cisplatin IC20, at 0.5 µM) was -29.2% and the inhibition ([14]; at 0.5 µM) was -8.62% (inactive). It also gave an inhibition ([14]; cisplatin combination, at 0.5 µM) of -4.64%, an inhibition ([14]; cisplatin combination, at 5 µM) of 99.5% and an inhibition ([14]; measured here: BGB IC40 combination 0.05 uM, at 0.05 µM) of 21.5%. For the same compound, the inhibition ([14]; single agent, at 5 µM) was 59.7%, the inhibition ([15]; at 0.5 µM) was 50.6% (inactive) and the inhibition ([15]; cisplatin combo, at 5 µM) was 103%. It also gave an inhibition ([15]; measured here: BGB IC40 combination, at 0.05 µM) of -10.1%, an inhibition [15, 20] of 81.1% and an inhibition ([15]; single agent, at 5 µM) of 98.9%. For the same compound, the inhibition ([16]; at 0.5 µM) was 7.46% (inactive), the inhibition [16, 18] was -4.11% and the inhibition [16, 19] was 11.3%. It also gave an inhibition ([16]; single agent, at 0.05 µM) of -37% and an inhibition ([16]; single agent, at 5 µM) of 95.5%.
